The source of these data is PubChem BioAssay (NCATS).

“And” between values parts separate entries of the source, which are not always exact repeats. Equal values may be shown once. Values without a mark were called inactive. Inconclusive results are not listed. The source made the active and inactive calls. Unless noted, calls come from the whole dose curve; as a rule, active = well fitted curve in either direction with a large enough effect (not every such curve was filed as active); inconclusive = small, poorly fitted or top-dose-only effect, or another doubt; inactive = flat fitted curve, though single readings scatter.

For assay [1], the target named is Lysosomal acid glucosylceramidase (Homo sapiens) (UniProt P04062). The assay can be described thus: Glucocerebrosidase-p2 (AID 348; in the data active = potency below about 10 µM; note: potency is the fitted concentration of half-maximal effect). The following applies: purified GBA, blue fluorogenic substrate, 40 min. A digest of the protocol:
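Compounds titrated from 0.6 nM upwards against 0.2 nM enzyme in pH 5.9 citric acid/KH2PO4, taurocholate, tween-20; blue fluorogenic substrate 80 uM, 40 min room temperature, stopped and read Ex 365/Em 440 for AC50.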

Assay [2] in a line: AP1 Signaling Pathway (AID 357).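 Note: ME-180 reporter cells stimulated with EGF at its EC50 level; % is set by controls: 0 for no effect and ±100 for the full control effect.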 Particulars: ME-180 AP-1-bla reporter, EGF-induced, beta-lactamase ratio, 5 h; at 7.69 µM (top of the series) unless noted. A digest of the protocol:
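Beta-lactamase reporter under AP-1 response element, ME-180 background. Stimulus: EC50 EGF. Compound exposure 5 h, 37 °C. Detection: CCF4, 2.5 h RT, 460/530 nm. Values: AC50 from titration.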

The nature of assay [3]: NFAT Signaling Pathway (AID 444).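 Note: carbachol stimulus at about its EC50 of 1 µM final; % is set by controls: 0 for no effect and ±100 for the full control effect.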 The following applies: Jurkat NFAT-bla M1, carbachol, beta-lactamase ratio, 5 h. A digest of the protocol:
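Jurkat cells carrying an NFAT-driven β-lactamase reporter and co-transfected muscarinic M1 receptor were treated with compound plus carbachol (1 uM final, an EC50 level) for 5 h at 37 °C. CCF4 loading followed for 1 h at RT; 460/530 nm ratio gave %activity.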

Assay [4] can be described thus: Stat Signaling Pathway (AID 446).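 Note: ME-180 cervical cancer cells given 40 pM IL-6 alongside compound; SIE-controlled beta-lactamase reporter measured as 460/530 nm FRET emission ratio; % is set by controls: 0 for no effect and ±100 for the full control effect.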 Particulars: ME-180 (cervical carcinoma) SIE beta-lactamase reporter, IL-6 stimulated, 5 h. A digest of the protocol: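 IL-6/STAT signaling read in ME-180 cells via an SIE beta-lactamase reporter. Stimulus was 40 pM IL-6 (its AC50) for 5 hrs, so both activation and inhibition register.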
For assay [5], the target named is Glucocorticoid receptor (Homo sapiens) (UniProt P04150). Kind of assay: GR-GFP Redistribution (AID 450;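 active = compounds whose dose series gives a full or clear partial fitted curve of increased nuclear translocation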; note: potency is the fitted concentration of half-maximal effect). Particulars: U2OS GR-GFP nuclear translocation, laser cytometry, 2 h.
Chain of Glucocorticoid receptor (Homo sapiens) (P04150 whole entry, looked up, the tested form may be a part): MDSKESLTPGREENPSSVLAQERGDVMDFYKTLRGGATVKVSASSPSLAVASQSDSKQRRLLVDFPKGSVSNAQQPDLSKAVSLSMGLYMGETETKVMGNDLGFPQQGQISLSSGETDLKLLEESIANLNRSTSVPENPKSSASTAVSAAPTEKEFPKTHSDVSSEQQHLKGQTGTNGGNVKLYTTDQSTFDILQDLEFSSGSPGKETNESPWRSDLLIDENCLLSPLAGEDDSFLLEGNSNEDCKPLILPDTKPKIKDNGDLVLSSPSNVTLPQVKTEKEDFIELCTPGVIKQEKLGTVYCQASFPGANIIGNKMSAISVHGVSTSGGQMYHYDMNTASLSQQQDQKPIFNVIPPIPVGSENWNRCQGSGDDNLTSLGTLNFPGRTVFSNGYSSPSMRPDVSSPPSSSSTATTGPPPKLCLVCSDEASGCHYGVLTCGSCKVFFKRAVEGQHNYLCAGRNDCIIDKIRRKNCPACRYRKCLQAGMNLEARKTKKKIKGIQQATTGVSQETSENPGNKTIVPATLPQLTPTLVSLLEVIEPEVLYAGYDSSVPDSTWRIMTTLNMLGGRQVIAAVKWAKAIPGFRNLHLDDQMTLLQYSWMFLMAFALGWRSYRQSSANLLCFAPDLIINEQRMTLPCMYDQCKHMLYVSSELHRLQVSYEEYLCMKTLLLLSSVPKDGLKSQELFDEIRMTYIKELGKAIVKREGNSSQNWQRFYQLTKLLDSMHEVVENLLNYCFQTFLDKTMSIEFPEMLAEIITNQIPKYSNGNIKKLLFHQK
Assay [6] has the same target. The assay can be described thus: GR-EFC Redistribution (AID 451; calls by dose curve; note: potency is the fitted concentration of half-maximal effect). Particulars: CHO-K1 GR-EFC translocation, beta-gal luminescence, 2 h. A digest of the protocol: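 CHO-K1 cells stably expressing nuclear-localized β-gal enzyme acceptor and GR fused C-terminally to the enzyme donor fragment; ligand-driven nuclear translocation restores β-gal by complementation. Compounds titrated up to 46 uM final, 2 h at 37 °C; luminescence read.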

Assay [7] has as its target Mitogen-activated protein kinase 10 (Mus musculus) (UniProt Q61831). Kind of assay: JNK3 AlphaScreen Assay (AID 530).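 Note: kinase came from lysate of stimulated human HepG2 cells; signal reports phosphorylation of biotinylated GST-cJun 1-79 at Ser73 with 10 µM ATP; % is set by controls: 0 for no effect and ±100 for the full control effect.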 The following applies: JNK3 lysate, c-Jun phosphorylation; series mostly up to 11.4 µM. The method in brief: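 Inhibitors reduce antibody binding to phosphorylated biotin-cJun, lowering AlphaScreen luminescence. Lysates from HepG2 cells pre-activated by IL-1beta plus TNF-alpha supplied JNK3; compounds were titrated.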

The target of assay [8] is 3',5'-cyclic-AMP phosphodiesterase 4B (Homo sapiens) (UniProt Q07343). Kind of assay: qHTS Assay for Inhibitors of PDE-IV (AID 607; active = well fitted activation curve with a large enough effect in the main read-out, with a control signal flat, not every such curve was filed as active; note: % of control where 0% means no effect). Particulars: HEK293 ACTOne CNG channel cells, membrane potential fluorescence; series mostly up to 22.9 µM. The method in brief:
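Live HEK293 cells with a modified cyclic nucleotide-gated (CNG) channel report intracellular cAMP via membrane-potential dye fluorescence (ex 535/em 590 nm). Endogenous PDE-IV was targeted. Compounds were tested at up to 22.9 uM final; RO 20-1724 100 uM served as control.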

The target in assay [9] is ATP-dependent 6-phosphofructokinase (Trypanosoma brucei brucei) (UniProt O15648). The assay can be described thus: qHTS Assay to Find Inhibitors of T. brucei phosphofructokinase: hit validation (AID 492961; active = well fitted curve in the direction sought with a large enough effect; an effect the other way counts as inactive or inconclusive). The following applies: T. brucei PFK, ADP-Glo luminescence; series mostly up to 51.4 µM. The method in brief: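 Reaction: 0.1 M triethanolamine pH 8.0, 5 mM MgCl2, F6P 0.5 mM, ATP 0.1 mM, PFK 1.25 nM, 45 min RT. Read-out: ADP-Glo luminescence. Analysis: concentration-response fits, classed by r2 and efficacy.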
Chain of ATP-dependent 6-phosphofructokinase (Trypanosoma brucei brucei) (O15648 whole entry, looked up): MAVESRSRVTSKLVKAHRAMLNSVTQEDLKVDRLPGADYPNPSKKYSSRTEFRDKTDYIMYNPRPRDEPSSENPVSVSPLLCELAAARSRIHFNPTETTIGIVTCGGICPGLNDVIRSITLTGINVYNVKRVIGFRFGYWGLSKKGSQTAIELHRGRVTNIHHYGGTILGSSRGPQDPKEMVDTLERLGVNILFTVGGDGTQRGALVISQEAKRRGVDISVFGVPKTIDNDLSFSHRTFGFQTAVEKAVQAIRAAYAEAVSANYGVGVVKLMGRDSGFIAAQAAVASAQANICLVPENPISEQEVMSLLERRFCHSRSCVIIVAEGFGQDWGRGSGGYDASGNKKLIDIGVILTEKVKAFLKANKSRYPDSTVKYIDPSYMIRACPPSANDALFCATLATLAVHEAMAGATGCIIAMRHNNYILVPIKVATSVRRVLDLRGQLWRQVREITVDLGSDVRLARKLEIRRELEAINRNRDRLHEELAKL

Assay [10] is described as follows: qHTS profiling for inhibitors of Plasmodium falciparum proliferation (AID 504749; active = well fitted curve in the direction sought with a large enough effect; an effect the other way counts as inactive or inconclusive; note: potency is the fitted concentration of half-maximal effect;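 for activity, negative = inhibition: 0% = DMSO vehicle and full inhibition = artemisinin control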; for all read-outs here: nearly all actives have a fitted effect of over 60% in size). Particulars: P. falciparum in erythrocytes, SYBR Green DNA, 72 h; for activity, negative = inhibition: at 28.7 µM (top of the series). The method in brief:
(§1)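 Parasite proliferation within erythrocytes, 72 h exposure. Endpoint: SYBR Green I fluorescence after overnight lysis at room temperature. Controls: 0.29 uM artemisinin, DMSO.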

The next assay has as its system AS120. The assay is described as above. The following applies: P. falciparum in erythrocytes, SYBR Green DNA, 72 h; series mostly up to 28.7 µM. The method in brief:
as §1

For another assay, the system named is ATS189. Described as above. Particulars: P. falciparum in erythrocytes, SYBR Green DNA, 72 h; series mostly up to 28.7 µM. The method in brief:
as §1

The test system of the next assay is TAB113. The description is as above. Particulars: P. falciparum in erythrocytes, SYBR Green DNA, 72 h; series mostly up to 28.7 µM. A digest of the protocol:
as §1

A further assay has as its system W2. The assay is described as above. The following applies: P. falciparum in erythrocytes, SYBR Green DNA, 72 h; series mostly up to 28.7 µM. The method in brief: as §1
Where [11] appears, read: at 7.69 µM (top of the series) unless noted.

Chain of 3',5'-cyclic-AMP phosphodiesterase 4B (Homo sapiens) (Q07343 whole entry, looked up): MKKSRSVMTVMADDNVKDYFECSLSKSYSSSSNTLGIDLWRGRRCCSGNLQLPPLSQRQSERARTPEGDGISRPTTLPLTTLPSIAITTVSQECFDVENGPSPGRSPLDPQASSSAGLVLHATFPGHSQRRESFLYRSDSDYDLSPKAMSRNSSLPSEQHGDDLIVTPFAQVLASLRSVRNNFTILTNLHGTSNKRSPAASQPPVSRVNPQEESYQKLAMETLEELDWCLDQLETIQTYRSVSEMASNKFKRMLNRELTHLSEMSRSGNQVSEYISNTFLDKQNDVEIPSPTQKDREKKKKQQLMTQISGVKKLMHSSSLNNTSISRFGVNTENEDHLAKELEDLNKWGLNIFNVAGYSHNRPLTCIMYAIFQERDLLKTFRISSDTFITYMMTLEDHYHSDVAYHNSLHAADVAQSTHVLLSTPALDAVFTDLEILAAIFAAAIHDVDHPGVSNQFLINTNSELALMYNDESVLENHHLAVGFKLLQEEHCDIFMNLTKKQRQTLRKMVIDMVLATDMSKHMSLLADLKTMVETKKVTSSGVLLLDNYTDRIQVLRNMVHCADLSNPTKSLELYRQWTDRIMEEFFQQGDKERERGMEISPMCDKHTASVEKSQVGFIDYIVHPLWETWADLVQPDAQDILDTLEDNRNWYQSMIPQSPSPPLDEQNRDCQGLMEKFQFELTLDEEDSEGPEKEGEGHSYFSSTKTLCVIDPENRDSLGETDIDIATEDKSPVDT
Chain of Lysosomal acid glucosylceramidase (Homo sapiens) (P04062 whole entry, looked up): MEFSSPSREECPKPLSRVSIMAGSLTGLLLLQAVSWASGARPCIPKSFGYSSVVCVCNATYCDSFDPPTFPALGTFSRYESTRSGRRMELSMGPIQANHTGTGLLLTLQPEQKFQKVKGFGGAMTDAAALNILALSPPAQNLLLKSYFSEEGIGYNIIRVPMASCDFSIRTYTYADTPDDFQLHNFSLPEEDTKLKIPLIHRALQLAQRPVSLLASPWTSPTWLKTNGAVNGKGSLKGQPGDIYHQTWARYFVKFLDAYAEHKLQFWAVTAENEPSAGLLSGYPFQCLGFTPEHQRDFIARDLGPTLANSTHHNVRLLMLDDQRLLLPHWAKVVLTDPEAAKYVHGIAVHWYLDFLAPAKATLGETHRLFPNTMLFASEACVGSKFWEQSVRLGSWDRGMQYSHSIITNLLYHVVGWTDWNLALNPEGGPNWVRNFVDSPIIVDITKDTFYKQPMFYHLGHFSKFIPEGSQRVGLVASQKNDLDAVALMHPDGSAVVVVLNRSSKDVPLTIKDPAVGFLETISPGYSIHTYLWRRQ

As to `Nc1nc2c(ncn2[C@H]2CC[C@@H](CO)O2)c(=O)n1C(=O)c1ccccc1`, the Potency in [1] is over 11.4 µM; in [5] it was over 46 µM; in assay [6], over 9.22 µM. Also, the activity change, negative = inhibition was 5.69% in assay [2] and -10.1% in assay [3] (setting [11]). Besides, the activity, negative = inhibition in assay [4] (setting [11]) was 0.604%. The Potency result in assay [7] and in assay [8] was “inactive” throughout.
Take `O=C(O)c1cc(C(=O)O)cc(N2C(=O)c3ccccc3C2=O)c1`: the Potency in assay [1] is over 11.4 µM; in assay [5], over 46 µM; in assay [6] it was over 9.22 µM. The figures for the activity change, negative = inhibition in assay [2] and in assay [3] (setting [11]) were 4.16% and 6.56%, respectively. In addition, the activity, negative = inhibition in assay [4] (setting [11]) was -2.79%. Also, the Potency result in assay [7] and in assay [8] was “inactive” throughout.
For `O=C(O)C(Cl)(c1ccccc1)c1ccccc1`, the values for the Potency in assay [1], in assay [5] and in assay [6] were over 11.4 µM, over 46 µM and over 9.22 µM, respectively. The results for the activity change, negative = inhibition in [2] and in assay [3] (setting [11]) were 1.69% and 6.6%, respectively. In [4] (setting [11]), the activity, negative = inhibition was -5.62%. The Potency result in [7] is “inactive”.
In the case of `O=C(O)C(=Cc1ccnc2ccccc12)C(=O)O`, the Potency in assay [1] is over 11.4 µM; in assay [5], over 46 µM; in assay [6], over 9.22 µM. Moreover, the activity change, negative = inhibition was -3.98% in [2] and 24.2% in assay [3] (setting [11]). In addition, in [4] (setting [11]), the activity, negative = inhibition is 9.09%. Also, the Potency entry in [7] and in [8] was “inactive” throughout.
Consider `NC1=N[C@H](c2ccc(Cl)cc2)N(c2ccc(S(N)(=O)=O)cc2)C(N)=N1`, for which the Potency is over 11.4 µM in assay [1], over 46 µM in assay [5] and over 9.22 µM in [6]. The activity change, negative = inhibition in [2] was -2.15%; in assay [3] (setting [11]), -10.1%. In addition, the activity, negative = inhibition in [4] (setting [11]) was -0.371%. Also, the Potency result in assay [7] is “inactive”.
With `O=c1oc2ccccc2c(O)c1/C=N/c1nc(-c2ccc(O)c(O)c2)cs1`, the Potency in assay [1] is over 11.4 µM; in assay [5], over 46 µM; in [6], over 9.22 µM. Further, the activity change, negative = inhibition is -3.14% in [2] and 27.7% in [3] (setting [11]). The activity, negative = inhibition in assay [4] (setting [11]) was -11.7%. For the same molecule, the Potency result in assay [7] and in [8] was “inactive” in each case.
On to `Cc1c(-c2nc(N)nc(C3CC3)c2C)nc(N)nc1C1CC1`, for which the Potency is over 11.4 µM in assay [1], over 46 µM in [5] and over 9.22 µM in assay [6]. Further, the activity change, negative = inhibition in assay [2] was 2.87%; in assay [3] (setting [11]) it was 4.67%. For the same molecule, the activity, negative = inhibition in assay [4] (setting [11]) is 5.17%. For the same molecule, the Potency result in assay [7] and in assay [8] was “inactive” in each case.
For `O=C(O)[C@@H](O)[C@@H](O)[C@H](O)C(=O)CO`, the results for the Potency in assay [1], in [5] and in assay [6] were over 11.4 µM, over 46 µM and over 9.22 µM, respectively. Besides, the activity change, negative = inhibition in [2] is -1.75%; in assay [3] (setting [11]) it was -10.1%. Moreover, the activity, negative = inhibition was 9.54% in [4] (setting [11]), 6.93% in assay [10] (parasite line A) and 7.4% in assay [10] (parasite line B). In addition, the Potency result (in assay [7]; in assay [8]; in the assay on AS120; in the assay on ATS189; in the assay on TAB113; in the assay with W2) was “inactive” each time. Further, the molecule was classed as inactive in assay [9].
As for `O=C(O)C(Cc1ccccc1)Cc1ccccc1`, the Potency in [1] is over 11.4 µM; in assay [5], over 46 µM; in [6], over 9.22 µM. Also, the activity change, negative = inhibition in assay [2] is 8.41%; in assay [3] (setting [11]), 1.48%. For the same molecule, the activity, negative = inhibition in [4] (setting [11]) was -8.39%. Also, in assay [7], the Potency result is “inactive”.
For the molecule `CC1(C)S[C@@H]2[C@H](NC(=O)Cc3ccccc3)C(=O)N2[C@@H]1C(=O)O`, the Potency in assay [1] was over 11.4 µM; in assay [5], over 46 µM; in assay [6] it was over 9.22 µM. Further, the activity change, negative = inhibition was 11.5% in assay [2] and 4.82% in assay [3] (setting [11]). The activity, negative = inhibition in [4] (setting [11]) was -4.4%; in [10] (parasite line A), 2.23%; in [10] (parasite line B) it was 9.91%. Besides, the Potency result (in assay [7]; in [8]; in the assay on AS120; in the assay on ATS189; in the assay on TAB113; in the assay with W2) was “inactive” each time. In assay [9], the outcome was inactive.
For `C[N+](C)(C)CC(=O)N/N=C\c1ccncc1`, the Potency in assay [1] was over 11.4 µM; in [5] it was over 46 µM; in assay [6] it was over 9.22 µM. Besides, the activity change, negative = inhibition in assay [2] was -2.8%; in assay [3] (setting [11]) it was 3.32%. Further, in assay [4] (setting [11]), the activity, negative = inhibition was 8.79%. Besides, the Potency result in assay [7] and in assay [8] was “inactive” throughout.
Consider `CC(C)(C)c1ccc(CN2CCN([C@H](c3ccccc3)c3ccc(Cl)cc3)CC2)cc1`, for which the Potency in [1] was over 11.4 µM; in assay [5], over 46 µM; in assay [6] it was over 9.22 µM; in assay [10] (parasite line A) it was 7.94 µM (active); in [10] (parasite line B), 12.6 µM (active); in the assay on AS120 it was 7.94 µM (active). For the same molecule, the Potency with ATS189 is 8.91 µM (active); in the assay with TAB113, 6.31 µM (active); in the assay on W2 it was 3.38 µM (active). The activity change, negative = inhibition was 2.89% in assay [2] and -9.36% in assay [3] (setting [11]). Also, in assay [4] (setting [11]), the activity, negative = inhibition was 0.758%. Besides, the Potency result in [7] and in assay [8] was “inactive” each time. Further, the molecule was classed as inactive in assay [9].
For `C[C@H](Oc1ccc(Oc2cnc3ccc(Cl)cc3n2)cc1)C(=O)O`, the Potency in [1] was over 11.4 µM; in [5], over 46 µM; in [6], > 46 µM and > 9.22 µM. For the same molecule, the activity change, negative = inhibition in assay [2] was -24.4% [at 38 µM]; in assay [3] (at 7.69 µM (top of the series)), 8.25%; in assay [3] (at 38 µM (top of the series)), 7.14%. The results for the activity, negative = inhibition in [4] (at 7.69 µM (top of the series)) and in assay [4] (at 38 µM (top of the series)) were -19.5% and -10.1%, respectively. Also, the Potency result in assay [7] and in assay [8] was “inactive” in each case.
For `O=C1c2ccccc2C(=O)N1C1(C(=O)NC2(C(=O)O)CCCC2)CCCC1`, the Potency in assay [1] is over 11.4 µM; in assay [5] it was over 46 µM; in [6] it was over 9.22 µM. The activity change, negative = inhibition in assay [2] was 0.0237%; in assay [3] (setting [11]), 10.1%. Moreover, the activity, negative = inhibition in assay [4] (setting [11]) was 0.797%. In addition, the Potency result in [7] and in [8] was “inactive” in each case.
